# KCNQ2 pot: enhances the rat KCNQ2 potassium channel. AID 2239. B-score at 10 µM. 310,000 compounds, 0.54% hits. CHO-K1 KCNQ2, FluxOR thallium flux fluorescence; hits give high values. O88943;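 active = fluorescence ratio B-score at least 3 SD of library B-scores, with initial fluorescence B-score within 3 of them, cut at about 5.3 in these data; same plate scores as AID 2156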;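 note: B-score of peak minus minimum over baseline fluorescence ratio after K+ and Tl+ stimulus; positive B-score means potentiation of KCNQ2 with more thallium influx and brighter signal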
# KCNQ2 block: inhibitors of rat KCNQ2 potassium channel; B-score at 10 µM; CHO-K1 KCNQ2, FluxOR thallium flux, 20 min; hits give low values; 310,000 compounds, 1.1% hits;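 active = fluorescence ratio B-score at most minus 3 library SDs, with starting brightness B-score within 2 library SDs, cut at about -5.5 in these data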
# Kir21 confirm: confirmation of mouse Kir2.1 potassium channel inhibitors; shares compounds with KCNQ2 pot; Kir2.1-expressing cells, FluxOR thallium flux fluorescence; hits give low values; Tl flux remaining, % of negative control (hits give low values), % at 10 µM; 2,300 compounds, 41% hits;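 active = Primary-screen hit whose thallium flux fell at least 3 control SD below untreated wells in both duplicates, with normal baseline fluorescence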;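 note: 0% = blank wells without stimulus and 100% = stimulated no-compound controls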
# Target sequence (P35561 whole entry, looked up): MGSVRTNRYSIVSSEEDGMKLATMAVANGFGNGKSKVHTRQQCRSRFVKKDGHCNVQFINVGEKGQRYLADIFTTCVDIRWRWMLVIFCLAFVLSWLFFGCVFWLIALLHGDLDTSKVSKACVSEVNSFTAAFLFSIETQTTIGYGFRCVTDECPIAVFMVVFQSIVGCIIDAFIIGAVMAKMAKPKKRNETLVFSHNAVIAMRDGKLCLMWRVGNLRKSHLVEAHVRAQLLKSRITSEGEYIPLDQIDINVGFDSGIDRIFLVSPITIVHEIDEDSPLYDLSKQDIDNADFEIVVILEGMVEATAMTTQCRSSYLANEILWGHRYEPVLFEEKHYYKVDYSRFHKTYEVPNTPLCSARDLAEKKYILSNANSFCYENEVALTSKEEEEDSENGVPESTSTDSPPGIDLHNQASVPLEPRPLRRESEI
# HEK293 ctr: alters thallium flux in parental HEK293 cells, Kir2.1 counter-screen; shares compounds with KCNQ2 pot; FluxOR thallium flux fluorescence; 0% = unstimulated blank wells; FluxOR signal as % of negative control (100 = no effect), % at 10 µM; 2,300 compounds, 19% hits;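 active = dye signal at least 3 control SD above or below untreated wells in both duplicates, raw fluorescence within 3, either direction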;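 note: percent is based on the flux ratio of peak minus minimum fluorescence over baseline F0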
# CHO-K1 ctr: alters thallium flux in parental CHO-K1 cells, KCNQ2 counter-screen; activity increase over 3SD of controls, % at 10 µM; shares compounds with KCNQ2 pot; 1,200 compounds, 43% hits; FluxOR thallium flux fluorescence; zero = vehicle mean+3SD, 100% = vehicle-minus-blank window;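 active = signal rise of at least 3 SD above the untreated control mean, in both duplicate wells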;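 note: counter screen of KCNQ2 potentiator hits so any rise reflects channel-independent effects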
# KCNQ1 pot spec: selectivity of KCNQ2 potentiators: effect on human KCNQ1; shares compounds with KCNQ2 pot; CHO KCNQ1 stable, FluxOR thallium flux fluorescence; beyond 3SD, as % of vehicle-control signal; activation over 3SD threshold, % at 10 µM; 1,200 compounds, 28% hits; AID 2283;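 active = fluorescence ratio rise of at least 3 SD of vehicle wells above their mean, in both replicate wells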;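 note: 0% = vehicle mean plus 3 SD and 100% = vehicle minus unstimulated blank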
# KCNQ2 pot conf: rat KCNQ2 channel potentiator confirmation. shares compounds with KCNQ2 pot. potentiation, less the hit threshold, % at 10 µM. CHO-KCNQ2 cells, FluxOR thallium flux fluorescence. 1,200 compounds, 68% hits;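 active = fluorescence ratio rising 3 SD or more over the vehicle control mean in both replicates, plus primary screen hit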;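 note: peak minus minimum thallium fluorescence divided by baseline after K/Tl stimulus; 0% = vehicle mean plus 3 SD and 100% = vehicle minus unstimulated blank difference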
# Kir21 spec: mouse Kir2.1 off-target activity of KCNQ2 potentiators; shares compounds with KCNQ2 pot; HEK293 Kir2.1, FluxOR thallium flux fluorescence; activity over 3SD threshold, % at 10 µM; 1,200 compounds, 2% hits;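 active = fluorescence ratio rise of at least 3 SD above the vehicle-control mean, seen in both replicates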;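 note: 0% = vehicle mean plus 3 SD and 100% = vehicle minus no-stimulus blank window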
# KCNQ2 W236L pot: potentiates the retigabine-insensitive rat KCNQ2 W236L mutant channel | AID 2558 | current increase over 3SD of negative controls (%), hits give high values, % at 25 µM | CHO KCNQ2-W236L, automated patch clamp current | shares compounds with KCNQ2 pot | 940 compounds, 10% hits;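 active = current increase at least 3 SD of the untreated controls above them in both duplicate recordings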
# * hit, by the source's call; i = inactive; / = not tested or not shown. In the library only some 1.6% were active in any assay of this set; here they are far more common.
SMILES,KCNQ2 pot,KCNQ2 block,Kir21 confirm,HEK293 ctr,others
CC1(c2ccccc2)NC(=O)N(CC(=O)N2CCN(S(=O)(=O)c3ccccc3[N+](=O)[O-])CC2)C1=O (stereo not given),/,i,/,/,
CCOCCCNC(=O)Cn1cnc2c(cnn2-c2ccc(C)c(C)c2)c1=O,0.22,i,/,/,
CC(=O)N(CCC(c1ccccc1)c1ccco1)Cc1cccs1 (stereo not given),-7.8,-7.8*,47%*,i,
COC(=O)c1c(NC(C)=O)sc2c1CCCC2,/,i,/,/,
CCN(CC)CCNC(=O)CCc1c(C)nc2c(c(C)nn2-c2ccc(C)c(C)c2)c1C,/,i,/,/,
O=C(NCC1CCN(Cc2cccc(Cl)c2)CC1)Nc1ccccc1Cl,1.4,i,/,/,
Cn1c(=O)[nH]c(Nc2ccccc2)c([N+](=O)[O-])c1=O,1.4,i,/,/,
Cc1cc(C(=O)CSc2nc3ccccc3[nH]2)c(C)n1C,/,i,/,/,
CC1(C)CC(NC(=O)C2CCN(S(=O)(=O)c3ccc(F)cc3)CC2)CC(C)(C)N1,/,i,/,/,
COc1ccc(-n2nc(C(=O)NCC(=O)N3CCC(C)CC3)c3ccccc3c2=O)c(OC)c1,/,i,/,/,
CCCCCCCCCCOC(=O)Cn1c(COc2ccc(Cl)cc2)[n+](C)c2ccccc21,/,i,/,/,
COC(=O)C1=C(C)N(Cc2ccccc2)C(=NCc2ccccc2)N[C@H]1c1cccc(F)c1,/,i,19%*,i,
O=C(CN1C(=O)NC2(CCCC2)C1=O)OCCOc1ccc(Cl)cc1Cl,/,i,/,/,
CCOc1ccccc1C(=O)N[C@H](C(=O)OCc1cc(=O)oc2cc(C)ccc12)C(C)C,/,i,/,/,
COc1cccc(OC)c1OCCOc1ccccc1OC(C)C,/,i,41%*,i,
Cn1c(N)c(N2CCCCC2)c(=O)n(CC(=O)Nc2ccc(Cl)c(Cl)c2)c1=O,17*,i,i,i,CHO-K1 ctr=-7;KCNQ1 pot spec=-15;KCNQ2 pot conf=47*;Kir21 spec=-35;KCNQ2 W236L pot=i
COc1ccccc1C(CNC(=O)C1CC(=O)N(Cc2ccc(C)cc2)C1)N1CCCC1 (stereo not given),/,i,/,/,
COc1ccc(Cl)cc1NC(=O)Cn1c(NCCO)nc2ccccc21,0.06,i,/,/,
C=CCc1ccccc1OCCNCc1ccccc1,/,i,32%*,i,
O=S(=O)(NN1CCOCC1)c1cc(Cl)cc(Cl)c1O,0.13,i,/,/,
CCCCn1c(N)c(N(Cc2ccccc2OC)C(=O)c2c(CC)noc2C)c(=O)[nH]c1=O,0.44,i,/,/,
CC(C)CC(=O)Nc1nnc(S(=O)(=O)N2CCc3ccccc32)s1,0.62,i,/,/,
O=c1/c(=C\c2cccc(O)c2)sc2nc(-c3ccccc3)c(-c3ccccc3)n12,/,i,/,/,
CC(C)n1c(O)c(N=Nc2ccc(Cl)c(C(=O)O)c2)c2ccccc21,7.5*,i,i,i,CHO-K1 ctr=78*;KCNQ1 pot spec=29*;KCNQ2 pot conf=23*;Kir21 spec=-32;KCNQ2 W236L pot=50%*
C=CCN1CC(=O)N2C(c3ccccc3)c3[nH]c4ccccc4c3C[C@H]2C1=O (stereo not given in full),1.2,i,/,/,
SMILES,KCNQ2 pot,KCNQ2 block,Kir21 confirm,HEK293 ctr,others
Cc1ccc(C)c(NS(=O)(=O)c2c(C)nc3sccn3c2=O)c1,0.23,i,/,/,
Cc1ccc(/C=C/C(=O)N2CC(C)CC(C)C2)o1 (stereo not given),6.2*,i,i,i,CHO-K1 ctr=-7;KCNQ1 pot spec=-7;KCNQ2 pot conf=-1;Kir21 spec=-38;KCNQ2 W236L pot=i
CCCSC(=S)c1c(C)[nH]n(-c2ccccc2)c1=O,9.8*,i,i,424%*,CHO-K1 ctr=22*;KCNQ1 pot spec=-14;KCNQ2 pot conf=54*;Kir21 spec=3.8*;KCNQ2 W236L pot=i
COC(=O)C1=C(CS(=O)(=O)c2ccccc2)NC(=O)NC1c1ccc(OC)c(OC)c1 (stereo not given),0.42,i,/,/,
Cn1ncc2c(O/N=C(\N)c3ccc(C(F)(F)F)cc3)ncnc21,6*,i,i,i,CHO-K1 ctr=20*;KCNQ1 pot spec=5.7*;KCNQ2 pot conf=-5;Kir21 spec=-18
CCOc1cc(-c2nccc3cc(OC)c(OC)cc23)cc(OCC)c1OCC,/,i,/,/,
CN(C)c1ccc(N/C=C/C(=O)C(C)(C)C)cc1,/,i,/,/,
CC(C)c1ccc2[nH]c3nc(SCC(=O)N4CCOCC4)nnc3c2c1,0.78,i,/,/,
O=C(Nc1ccnn1C1CCN(CCCc2ccccc2)CC1)c1ccccc1Cl,1.9,i,/,/,
COc1cccc(C2=Nn3c(nnc3-c3ccccc3O)SC2)c1,/,i,/,/,
O=C(CCC(=O)N1CCOc2ccccc21)NCCN1CCOCC1,0.02,i,/,/,
COc1ccc(OCc2cc(C(=O)NC(C)c3csc(C)n3)no2)c(Cl)c1 (stereo not given),/,i,/,/,
COc1ccc(/C=N/NC(=O)c2nc(-c3ccccc3)cc(-c3ccccc3)n2)cc1OC,/,i,/,/,
O=C(CNS(=O)(=O)c1ccc(Br)s1)N1CCN(c2ccc(F)cc2)CC1,/,i,/,/,
Cc1sc2cc3c(c(C(=O)c4ccccc4)[n+]2c1C)-c1cccc2cccc-3c12,-8.2,-8.2*,27%*,64%*,
O=C1C2C3C=CC(C4CC34)C2C(=O)N1c1ccc2c(c1)OCO2 (stereo not given),/,i,/,/,
Clc1ccc2c(c1)-c1nnc(Br)n1-c1ccccc1S2,1,i,66%*,70%*,
Cn1c(-c2cccc([N+](=O)[O-])c2)cnc1NCc1cccc(F)c1,1.1,i,/,/,
CN(C)CCCN(C(=O)c1ccc2c(c1)OCCO2)c1nc2ccc(Cl)cc2s1,/,i,54%*,i,
CCNC(=O)N(C)c1nncnc1C(=O)NC,1.5,i,/,/,
CCc1ccc(OCCCCN(C)Cc2ccccc2)cc1,/,i,26%*,i,
Cc1occc1C(=O)NNC(=S)NC(=O)COc1ccc(Cl)cc1Cl,9.5*,i,i,149%*,CHO-K1 ctr=-18;KCNQ1 pot spec=93*;KCNQ2 pot conf=6.5*;Kir21 spec=-25;KCNQ2 W236L pot=i
COc1ccc(NS(=O)(=O)c2cccc(C(=O)OCC(=O)NC3CC3)c2)cc1,/,i,/,/,

# Bioassay records deposited in PubChem by Johns Hopkins Ion Channel Center.
